SF1 inhibitor = inhibitors of human SF-1, primary screen, cell-based, CHO-K1, Gal4-SF-1 LBD, luciferase luminescence; Steroidogenic factor 1 (Homo sapiens), Q13285; CHO-K1 Gal4-SF-1 LBD luciferase reporter; inhibition, % at 10 µM; 65,000 compounds, 0.55% hits;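 active means inhibition above the mean inhibition of all tested compounds plus 3 SD, cut at about 48% in these data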;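 further: 0% = SF-1 transfected cells with DMSO and 100% = mock-transfected cells lacking SF-1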
Target sequence (Q13285 whole entry, looked up, the tested form may be a part): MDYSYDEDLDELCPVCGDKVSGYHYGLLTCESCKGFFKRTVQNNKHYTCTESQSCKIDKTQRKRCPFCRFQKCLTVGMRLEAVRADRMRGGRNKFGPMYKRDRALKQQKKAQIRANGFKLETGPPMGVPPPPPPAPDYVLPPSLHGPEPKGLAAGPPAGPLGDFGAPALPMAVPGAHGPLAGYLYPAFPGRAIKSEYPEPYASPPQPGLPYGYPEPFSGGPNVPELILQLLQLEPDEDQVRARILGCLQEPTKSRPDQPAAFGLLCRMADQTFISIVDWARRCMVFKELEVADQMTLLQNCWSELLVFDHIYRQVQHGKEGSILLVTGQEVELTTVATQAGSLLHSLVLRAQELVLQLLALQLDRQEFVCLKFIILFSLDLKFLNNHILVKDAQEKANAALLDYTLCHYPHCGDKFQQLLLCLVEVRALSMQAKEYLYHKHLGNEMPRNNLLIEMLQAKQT
Active calls of the source: *. Only a selection was taken, and hits are over-represented in it overall.

SMILES	SF1 inhibitor
C=C(C)Cn1c(C2CC(=O)N(c3ccccc3F)C2)nc2ccccc21 (stereo unspecified)	-3.4
Cn1c(SCC(=O)N2CCCCC2)nnc1-c1ccc(S(=O)(=O)N2CCOCC2)cc1	10.5
CNC(=O)CCc1nc(-c2ccc(C(C)(C)C)cc2)no1	87.6*
CCCOCCOC(=O)c1[nH]c2c(c1C)C(=O)CC(c1cc(OC)ccc1OC)C2 (stereo unspecified)	31.0
CC(C)Nc1nc(SCC(=O)Nc2ccccc2)nc(N2CCOCC2)n1	-2.6
COc1ccc(-n2nc3cc(C)c(N)c(Br)c3n2)cc1	-64.2
CCCN1C=CC(=C2C(=O)c3ccccc3C2=O)C=C1	93.0*
Cc1nn(-c2nc3ccccc3s2)c(N)c1Sc1ccc(F)cc1	-63.0
CN(C)c1oc(-c2ccc(OCc3ccccc3)cc2)nc1C#N	-61.2
CC(C)(C)c1cc(CN2CCCC(O)C2)c(O)c(C(C)(C)C)c1 (stereo unspecified)	14.1
C/C(Cl)=C\Cn1c(NCCc2ccccc2)nc2c1c(=O)n(C)c(=O)n2C	61.7*
CC(=O)Oc1c(S(=O)(=O)c2ccc(C)cc2)c(C)nn1-c1ccccc1	-9.5
COc1cccc(-c2c(NC(=O)c3ccco3)n(-c3ccc(C)cc3)nc(C)c2=O)c1	16.7
Cc1ccc2nc3c(cc(C#N)c(=O)n3CC3CCCO3)c(=O)n2c1 (stereo unspecified)	-1.7
COc1ccc(OC)c(C(=O)CSc2nc3c(c(=O)n(C)c(=O)n3C)n2C(C)C)c1	8.9
COC(=O)C1=C(CN2CCN(C)CC2)NC(=O)NC1c1cc(C)ccc1C (stereo unspecified)	3.3
CC(C)c1cc(C(=O)NC2CCCCC2)no1	-54.0
COc1ccc(CNC(=O)c2cccc(N3CCCC3=O)c2)cc1	-23.5
COc1nc(OCCNC(=O)Nc2ccccc2)nc(N(C)C)n1	4.6
COCCN(C(=O)Nc1ccccc1)c1ccccc1C	-4.6
C(=N\n1cnnc1)/c1cn(Cc2ccccc2)c2ccccc12	5.9
COc1ccc(-c2nnc(NC(=O)c3ccc(S(=O)(=O)N4COCC4(C)C)cc3)o2)cc1	50.2*
Cc1ccc(-c2nc(CS(=O)(=O)CC(=O)N3CC(C)CC(C)C3)c(C)o2)cc1 (stereo unspecified)	0.0
Cn1cc(C(=O)NCCN2CCN(c3ccccc3F)CC2)c2c3ccccc3n(C)c2c1=O	-4.7
CC(C)CC(NC=C1C(=O)OC(C)(C)OC1=O)C(=O)O (stereo unspecified)	6.1
SMILES	SF1 inhibitor
CCOc1ccc(OCc2cccc(C(=O)N3CCOCC3)c2)cc1	61.6*
Cc1nn(Cc2ccccc2Cl)c2sc(C(=O)OC3CCCC3=O)cc12 (stereo unspecified)	2.2
Cc1ccc(S(=O)(=O)N(CCO)c2cc3c(s2)CCCC3)cc1	29.5
CCOCCCNC(=O)CS(=O)(=O)Cc1nc(-c2cccc(OC)c2)oc1C	-6.2
O=c1oc2ccccc2cc1NCc1ccccc1O	-7.9
CN1C2C=C3C(C#N)=C(N)C(C#N)(C#N)[C@@H](c4ccc(Cl)cc4)[C@@H]3C1CC2 (stereo partly specified)	48.8*
CCCCOc1ccc(OC(=O)c2cccnc2)cc1	65.9*
Cc1cc(C)c2cc(C(c3nnnn3CC3CCCO3)N3CCN4CCCC4C3)c(=O)[nH]c2c1 (stereo unspecified)	-1.2
CCn1c2ccccc2c2cc(Nc3cc(C)nc4ncnn34)ccc21	70.3*
CCCc1noc(-c2ccc(-c3ccccc3)cc2)n1	-55.2
Cc1ccc(-c2nc(-c3ccccc3)no2)c(Cl)c1	69.6*
COc1ccccc1NC(=O)c1cnc2n(c1=O)CCS2	-28.7
CCOC(=O)N1CCC(NC(=O)c2cccnc2SC)CC1	-1.5
CCSCCOC(=O)C1=C(C)NC(=O)NC1c1cc(OC)ccc1OC (stereo unspecified)	-5.2
COc1ccc(Cl)c(Cn2c(NCc3ccco3)nc3c2c(=O)n(C)c(=O)n3C)c1	49.4*
CSc1nc(-c2ccccc2)nc2[nH]ccc(=O)c12	-11.5
Cc1cccc(NC(=O)c2cc3ccccc3c(=O)o2)n1	-64.6
COc1cccc(C(=O)N2CCN=C2SCc2cccnc2)c1OC	-1.0
COC(=O)c1ccc(CSc2nc3c(c(=O)n2-c2ccc(Br)cc2)SCC3)o1	6.9
Cc1ccccc1-c1nc2cc(N)ccc2o1	-57.8
O=C(CCC(=O)N(CC(=O)NC1CCCCC1)c1ccc2c(c1)OCO2)Nc1ccccn1	-13.7
Nc1c(C(=O)Nc2ccc(Cl)cc2)oc2ccccc12	-105.7
CC(C)(C)c1ccc(-c2noc(CCC(N)=O)n2)cc1	87.4*
COc1nc(C)nc2c1sc(=S)n2C	-24.2
CC1(C)CC(OC(=O)c2ccco2)CC(C)(C)N1O	9.0
SMILES	SF1 inhibitor
CCCCOc1ccccc1NC(=O)Cn1c(-c2nonc2N)nc2ccccc21	67.3*
O=c1cc(N2CCC(Cc3ccccc3)CC2)[nH]c(=O)n1C1CCCCC1	-2.7
O=C(CN1C(=O)CCSc2ccccc21)Nc1cccc(F)c1	0.2
CCOC(=O)C1CCCN(c2ncnc3c2cnn3-c2ccc(OC)cc2)C1 (stereo unspecified)	-58.0
O=C(O)Cc1ccc2[nH]c3ccc(CC(=O)O)cc3c2c1	7.4
CCC(=O)Nc1ccc(N2CCN(C(=O)c3ccccc3C)CC2)cc1	4.1
O=c1c2ccccc2nc2sc3ccccc3n12	-56.8
COc1ccccc1N(Cc1cc2cccc(C)c2[nH]c1=O)C(=O)C(C)C	2.2
CC1CN(c2ncnc3c2cnn3-c2ccc(Cl)cc2)CC(C)O1 (stereo unspecified)	-74.7
COCCNC(=O)c1ccc2ccccc2n1	-8.1
O=C(Nc1ccccc1)N(O)c1ccc(Cl)cc1	-58.1
CC(C)c1nnc(NC(=O)c2cnccn2)s1	-50.7
CSc1nnnn1CCn1nnnc1SC	12.5
CCOP(=O)(c1c(F)c(F)c(F)c(F)c1F)C1(O)CCCCC1 (stereo unspecified)	0.4
Fc1ccc(Cn2nnnc2CN2CCc3ccccc3C2)cc1	18.7
Cc1cc(F)ccc1S(=O)(=O)Nc1ccccc1C(=O)Nc1ccc2[nH]c(=O)[nH]c2c1	9.0
COc1cccc(C(=O)Nc2ccc(NC(C)=O)cn2)c1	-35.1
O=C(CCCC(=O)N(CC(=O)NC1CCCCC1)Cc1ccc2c(c1)OCO2)Nc1ccccn1	5.9
COc1ccc(CNC(=O)C2CC(=O)N(c3ccc(OCC(=O)N4C(C)CCCC4C)cc3)C2)cc1 (stereo unspecified)	15.0
COc1cc2nc(COc3ccc(C#N)cc3)n(CC#N)c(=O)c2cc1OC	9.5
Clc1ccc(-n2ncc3c(N4CCCCCC4)ncnc32)cc1	76.2*
CC1CN(c2nc(-c3ccccc3)nc3ccccc23)CC(C)O1 (stereo unspecified)	24.7
COc1nc(Nc2nc3ccccc3c(=O)[nH]2)nc2ccc(C)cc12	76.3*
CCCCOc1ncnc2c1[nH]c1ccc(F)cc12	49.9*
Cc1c(C(=O)N2CCCC2)oc2c1-c1[nH]ncc1CC2	7.4
SMILES	SF1 inhibitor
Cc1cc2c(cc1C)NC1(C(=O)Nc3ccccc31)C1=C(CC(C)(C)CC1=O)N2 (stereo unspecified)	-16.2
O=C1c2ccccc2C(=O)N1Cc1nc(-c2ccccc2)no1	14.6
O=S(=O)(NCCSc1nnnn1-c1ccccc1)c1cccs1	-54.1
O=C(Nc1ccc(SC(F)F)cc1)c1ccc2nccnc2c1	18.2
CC1(C)COCN1S(=O)(=O)c1ccc(C(=O)Nc2nnc(-c3ccc(Cl)s3)o2)cc1	64.9*
CCOc1ccc(-c2cc(CCCC(=O)NCCCOC)no2)cc1	57.9*
CCOc1ccc(OCc2cccc(C(=O)O)c2)cc1	94.8*
CCOC(=O)N1CCC(NC(=O)c2cccc3c2C(=O)N(CCOC)C3)CC1	3.7
O=c1cc(O)nc2n1CCCS2	-5.6
COc1ccccc1C(=O)Nc1ccc2c(c1)OCCO2	-75.7
O=c1nc(N2CCOCC2)ccn1Cc1ccc(Br)cc1	6.9

High-throughput results deposited in PubChem by The Scripps Research Institute Molecular Screening Center.
